CYP2C19 act: human CYP2C19 activators, primary screen, biochemical, luminescence | Cytochrome P450 2C19 (Homo sapiens), P33261 | recombinant CYP2C19, luciferin-H EGE luminescence; hits give high values; 0 = fully inhibited enzyme, 1 = untreated enzyme | activation factor at 5 µM | 96,000 tested, under 10 active;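 active = activation factor of at least 2 at 5 µM in the primary screen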;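 note: 0 = wells with 2.5 mM tranylcypromine and 1 = vehicle-only wells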
CYP2C9 inhib: blockers of cytochrome P450 2C9 activity – biochemical, luminescence, ADME assay, primary screen; AID 777, 2007; P11712; inhibition, % at 5 µM; CYP2C9 Supersomes, luciferin-H conversion; hit rate 20% among 96,000;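 active = blocking of liver enzyme CYP2C9 beyond about 50% at 5 µM, limit read from the data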
Target sequence (P11712 whole entry, looked up): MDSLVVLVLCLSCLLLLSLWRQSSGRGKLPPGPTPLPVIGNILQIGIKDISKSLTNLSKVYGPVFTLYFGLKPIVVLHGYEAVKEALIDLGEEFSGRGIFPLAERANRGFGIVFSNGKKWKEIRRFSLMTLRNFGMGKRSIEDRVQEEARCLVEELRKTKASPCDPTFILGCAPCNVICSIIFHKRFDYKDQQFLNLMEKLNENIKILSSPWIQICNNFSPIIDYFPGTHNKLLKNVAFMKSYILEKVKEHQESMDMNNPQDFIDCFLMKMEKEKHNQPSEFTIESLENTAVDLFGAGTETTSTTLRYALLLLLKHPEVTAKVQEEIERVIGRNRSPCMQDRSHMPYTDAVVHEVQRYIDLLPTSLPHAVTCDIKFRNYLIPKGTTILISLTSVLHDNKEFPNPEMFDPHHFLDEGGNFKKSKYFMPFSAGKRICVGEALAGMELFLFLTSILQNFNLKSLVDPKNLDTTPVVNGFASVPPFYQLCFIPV
PostGolgi ctrl: growth inhibition of yeast control strain, primary screen, counter-screen for post-Golgi transport modulator project; efflux-deficient yeast background strain, growth absorbance A615, 16 h; inhibition, % at 10 µM; hit rate 5% among 98,000; AID 738, 2007
PostGolgi yeast: phenotypic screen on post-Golgi transport, primary screen; post-Golgi transport phenotypic cell assay; hit rate 0.9% among 98,000; inhibition, % at 10 µM;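 note: yeast cells grown in 1536-well plates; yeast grown about 18 h at 30C before absorbance read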
CYP2C19 inhib: blockers of cytochrome P450 2C19 activity – biochemical, luminescence, ADME assay, primary screen | P33261 | CYP2C19 Supersomes, luciferin-H EGE luminescence, 30 min | inhibition, % at 5 µM | hit rate 21% among 96,000 | AID 778, 2007;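 active = CYP2C19 inhibition above a set limit at 5 µM in the primary screen, cut at about 50% in these data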;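 note: plate controls were negative control wells for no effect and 2.5 mM tranylcypromine positive control for full effect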
CYP2C9 act: human CYP2C9 activators, primary screen, biochemical, luminescence; Cytochrome P450 2C9 (Homo sapiens), P11712; recombinant CYP2C9, luciferin-H conversion; hits give high values; factor 1 = untreated enzyme, 0 = blocked; activation factor at 5 µM; hit rate 1.4% among 96,000;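 active = activation factor of 2 or more for CYP2C9 at a 5 µM dose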;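 note: 0 = sulfaphenazole-blocked wells and 1 = vehicle-only wells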
Active calls of the source: *; x = no result shown. Hits are enriched below; roughly 32% of the tested compounds scored in any of these assays. Cut-off read from the data, not from the text of the source, unless noted: active = inhibition above about 30%; inactive = the rest.

SMILES | CYP2C19 act | CYP2C9 inhib | PostGolgi ctrl | PostGolgi yeast | CYP2C19 inhib | CYP2C9 act
O=C(Nc1ccccc1N1CCCCC1)c1ccccc1F | 1.1 | -20 | 34* | -4 | -6 | 1.2
CCOc1ccccc1-c1cc(-c2ccc(OC)cc2)nc2c1c(=O)n(C)c(=O)n2C | 1.1 | 28 | x | x | -7 | 0.7
CC1C/C(=N/NC(=O)c2cccc(F)c2)c2ccc(O)cc2C1 (stereo not given) | 0.5 | -60 | 5 | -2 | 51* | 1.6
CSc1ccc(C2C(C#N)=C(N)Oc3cc4c(cc32)OCO4)cc1 (stereo not given) | 0.9 | 23 | 4 | 2 | 8 | 0.8
CCN(c1ccccc1)S(=O)(=O)c1ccc(OCC(=O)Nc2cc(C)on2)cc1 | 0.8 | 67* | 3 | 10 | 16 | 0.3
Cc1cc(C)n(C(=O)c2cccc(S(=O)(=O)N3CCCC3)c2)n1 | 0.2 | 72* | 3 | 6 | 76* | 0.3
CC1(C)Cc2c(C#N)c(N3CCN(C(=O)c4ccccc4Cl)CC3)nc(-c3ccco3)c2CS1 | 0.8 | 70* | 7 | 4 | 22 | 0.3
Cc1ccc(Cl)c(OCC(=O)NCc2ccco2)c1 | 0.7 | -38 | 14 | -21 | 32 | 1.4
Cc1cccc(CSc2nnc(-c3ccccn3)n2N)c1 | 0.4 | -42 | 12 | 17 | 60* | 1.4
CCOC(=O)C1=C(c2ccccc2)N(C)C(=O)NC1c1ccc(OC(F)F)c(OC)c1 (stereo not given) | 0.3 | 83* | 8 | -1 | 69* | 0.2
C=C(c1cccc2ccccc12)P(=O)(O)O | 1.2 | -10 | 4 | 18 | -17 | 1.1
Nn1c(SCC(=O)Nc2ccccc2)nnc1-c1cccnc1 | 0.9 | 8 | 9 | 1 | 11 | 0.9
c1ccc(N2CCN(c3ccccc3)C2c2cccs2)cc1 | 0.5 | -7 | 9 | 17 | 52* | 1.1
O=C(Cc1sc(-c2ccccc2Cl)nc1-c1ccccc1)Nc1ccc(F)cc1 | 0.6 | 73* | -1 | 19 | 39 | 0.3
CC(C)CCOc1ccc(C(=O)CCNC(C)C(=O)O)cc1 (stereo not given) | 0.9 | 9 | 12 | 2 | 6 | 0.9
CC(C)CCn1cnc2c([nH]c3cccc(Cl)c32)c1=O | 0.7 | 50* | -6 | -4 | 27 | 0.5
CCSc1ccccc1C(=O)NCCCn1ccnc1 | 0.1 | 63* | 12 | -1 | 92* | 0.4
CCc1nnc(NC(=O)c2nc3nc(C)cc(C)n3n2)s1 | 1.1 | -6 | 1 | 8 | -10 | 1.1
COc1cc(-c2nnc(COc3ccc4ccccc4c3)o2)cc(OC)c1OC | 0.5 | 49 | 3 | -3 | 46 | 0.5
COC(=O)C1=C(C)N(CC(C)C)C(=O)C1 | 0.3 | 23 | 5 | -1 | 71* | 0.8
Cc1ccc(CCNC(=O)C2CCCN(S(=O)(=O)c3c(C)noc3/C=C/N(C)C)C2)cc1 (stereo not given) | 0.6 | 69* | -2 | -7 | 39 | 0.3
CC(C)[C@H](NC(=O)NCc1ccco1)C(=O)O | 1 | 3 | 3 | -4 | 4 | 1
COc1ccc(CCNC(=O)CSc2nc3ccccc3o2)cc1OC | 0.2 | 88* | 17 | -9 | 80* | 0.1
CSCCC1NC2(C(=O)Nc3c(Cl)cccc32)[C@@H]2C(=O)N(C3CCCC3)C(=O)[C@H]12 (stereo not given in full) | 0.8 | 12 | 8 | -6 | 20 | 0.9
CC1CC(Nc2ccccc2)=CC(=O)O1 (stereo not given) | 0.9 | 7 | 4 | 3 | 11 | 0.9
SMILES | CYP2C19 act | CYP2C9 inhib | PostGolgi ctrl | PostGolgi yeast | CYP2C19 inhib | CYP2C9 act
COc1ccc(CNc2cc(C)ccc2C)c(OC)c1OC | 0.6 | 6 | 4 | 20 | 38 | 0.9
Cc1ccc(OCCN2CCCCCC2)c(C)c1 | 0.4 | 15 | 3 | 4 | 58* | 0.8
COCCn1c(C)cc(C(=O)CSc2ncn[nH]2)c1C | 0.6 | -83 | 3 | -1 | 45 | 1.8
CCOc1cc(CNCC2CCCO2)cc(Br)c1OCC(N)=O (stereo not given) | 1 | 0 | 15 | 6 | -1 | 1
COc1ccc(-c2cc(=O)[nH]c(NCc3ccccc3)n2)cc1 | 0.9 | 1 | 27 | 7 | 13 | 1
CCOc1ccccc1NC(=O)C1CCCCN1S(=O)(=O)c1ccc(F)cc1 (stereo not given) | 0.4 | -188 | 26 | -6 | 64* | 2.9*
Cn1cccc1C(=O)Nc1nc(-c2ccccn2)cs1 | 0.7 | 17 | 6 | 1 | 28 | 0.8
O=C(Nc1cccc(Cl)c1)N(CCN1CCOCC1)Cc1cccc(Cl)c1 | 0.2 | 94* | 16 | 3 | 85* | 0.1
COc1ccc(NC(=O)c2cc([N+](=O)[O-])nn2Cc2ccccc2)c(C)c1 | 0.7 | 21 | 8 | 1 | 26 | 0.8
COc1cccc(N2C(=O)CC(N3CCC(C(N)=O)(N4CCCCC4)CC3)C2=O)c1 (stereo not given) | x | x | 7 | -1 | x | x
COC(=O)C1=C(N)Oc2cc(C)n(CC3CCCO3)c(=O)c2C1c1ccc(Cl)cc1 (stereo not given) | 0.3 | 57* | 6 | 5 | 67* | 0.4
CCOc1cc(C)ccc1OCc1nnc(SCC(=O)c2cccc([N+](=O)[O-])c2)n1C | 1.1 | -57 | 10 | -8 | -6 | 1.6
CCOC(=O)c1ccc(Oc2nc(NC)nc(Nc3ccccc3)n2)cc1 | 0.8 | 50 | 15 | 9 | 24 | 0.5
CCCn1c(CNc2ccccc2O)nc2ccccc21 | 0.5 | 28 | 11 | 12 | 51* | 0.7
CC(C)NC(=O)c1ccc(-c2cc(C(F)(F)F)ccc2Cl)o1 | 1 | -74 | -1 | -3 | 0 | 1.7
Cc1ccc(-c2csc3ncn(-n4c(C)ccc4C)c(=O)c23)o1 | 0.1 | 47 | 4 | -1 | 87* | 0.5
Cc1cc(NC(=O)CSc2nccn2-c2ccc(F)cc2)no1 | 0.3 | 19 | 1 | 1 | 69* | 0.8
CCCc1[nH]nc2c1C(c1ccc(OC(=O)N3CCOCC3)c(OC)c1)C(C#N)=C(N)O2 (stereo not given) | 1 | 4 | 1 | 1 | 2 | 1
O=C(CSc1n[nH]c(-c2ccccc2Br)n1)NC(=O)NCc1ccco1 | 0.6 | 59* | 5 | 7 | 36 | 0.4
CCOC(=O)Cc1csc(NC(=O)CSc2nc(N)c3c(C)c(C)sc3n2)n1 | 0.8 | 59* | 5 | 0 | 19 | 0.4
Cc1cc(C)cc(N2C(=O)CC(Sc3nnnn3-c3ccccc3)C2=O)c1 (stereo not given) | 0.5 | -49 | 1 | 5 | 54* | 1.5

From PubChem BioAssay
